Only a selection was taken, and hits are over-represented in it overall.
Pf Dd2 inh = qHTS Primary assay for Inhibitors of Plasmodium falciparum Dd2 growth in vitro | P. falciparum Dd2 growth, SYBR Green, 72 h | Potency, µM (doses to about 28.9 µM), for the others: top-dose activity, negative = inhibition, usual class: inhibitors | 120,000 compounds, 4.3% hits | AID 1347417, 2020; active means well fitted inhibition curve with a large enough effect;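 further: plate controls were DMSO vehicle for no effect and reference drug for full effect; nearly all actives have a fitted effect of over 65% in size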
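Infected erythrocytes (Dd2, 0.3% parasitemia, 2.5% hematocrit final) are added to compound in RPMI-1640/Albumax II medium, grown 72 h at 37C in low oxygen, then lysed with saponin/Triton-X containing SYBR Green and read by fluorescence.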
* hit, by the source's call; i = inactive; [ ] = remark or other dose. Potency means the concentration at half of the fitted maximal effect.

SMILES | Pf Dd2 inh
CNC(=O)CN1CCCC(N2CCN(c3cccc(C(F)(F)F)c3)CC2)C1 (centres undefined) | -23%
O=C(Cn1ncc2c3ccccc3n(Cc3ccc(F)cc3)c2c1=O)NCCC1=CCCCC1 | 43%[0.594 µM]
COCC(=O)N[C@H]1CO[C@H]2[C@@H]1OC[C@@H]2Nc1nccc(-c2cccc(F)c2)n1 | i
NCC1CCCN(Cc2ccc(-c3nc(-c4cccnc4)cc(=O)[nH]3)cc2)C1 (centres undefined) | -17%
C[C@@H]1CN(Cc2nc(C(N)=O)no2)CC[C@@]1(O)C1CCOCC1 | -5%
CC(=O)c1ccc(NC(=O)c2ccc3c(c2)N(Cc2cccc(Cl)c2)C(=O)c2ccccc2S3=O)cc1 (centres undefined) | 11µM*
O=C(C1CCOCC1)N1C[C@H]2OC(=O)N(CCc3cccc(Cl)c3)[C@H]2C1 | 3%
Clc1ccccc1C1(c2ccnc(-c3ccccc3)n2)CCNCC1 | 10µM*
CCOCCCNC(=O)NC1CCN(c2ccc(OC)cc2)C1=O (centres undefined) | 7%
COc1ccc2c(c1)OCC(C(=O)NCc1nc3c(s1)CCCC3)C2 (centres undefined) | -6%
COC(=O)c1ccccc1NC(=O)O[C@@H]1CO[C@H]2[C@@H]1OC[C@@H]2Nc1nccc(-c2ccc(N(C)C)cc2)n1 | 5µM*
COc1ccc(-c2noc(-c3nnn(-c4ccc(C)cc4C)c3C)n2)cc1 | 25%
O=C(O)CCCC(=O)N1Cc2ccccc2CC2(CCCCN2Cc2ccncc2)C1 (centres undefined) | 7%
COc1ccccc1NC(=O)C1c2ccccc2C(=O)N(Cc2ccccc2)C12CCCC2 (centres undefined) | 11µM*
CN1CCC(CNc2nccc(C3(c4ccccc4Cl)CCNCC3)n2)C1 (centres undefined) | -7%
COc1cccc2sc(=NC(=O)c3ccc(S(=O)(=O)N4CCCCC4)cc3)n(C)c12 | 1%
O=C(NC1C[C@H]2CC[C@@H](C1)N2S(=O)(=O)c1cccs1)c1ccncc1 (some centres undefined) | -8%
CCc1cccc(NC(=O)Cn2c(=O)n(CC3CCC(C(=O)NCCc4ccccc4)CC3)c(=O)c3ccccc32)c1 (centres undefined) | 3.5µM*
COc1ccccc1N1CCN(c2ncc3c(n2)CCN(Cc2ccc(C)s2)C3)CC1 | -8%
O=C(CCn1ccc(=O)[nH]c1=O)N[C@H](c1ccccn1)C1CC(O)C1 (some centres undefined) | -14%
O=C(NCC1CCOCC1)c1c[nH]c2ccccc12 | 56%
CN1CCC(C(=O)N2Cc3ccccc3CC3(CCCN(Cc4cccnc4)C3)C2)CC1 (centres undefined) | 8.9µM*
COc1ccc(-c2ccnc(N[C@H]3CO[C@H]4[C@@H]3OC[C@@H]4NC(=O)CC3(CC(=O)O)CCCC3)n2)cc1 | -4%
COCC1CN(C(C)=O)CC12CCN(Cc1ccccc1OC(C)C)CC2 (centres undefined) | -31%
CCCS(=O)(=O)N1CCCN(Cc2ccncc2)C(c2ccccc2)CC(=O)NCC1 (centres undefined) | 14µM*
SMILES | Pf Dd2 inh
O=C(Cn1ncc2c3ccccc3n(Cc3ccccc3F)c2c1=O)NCCCc1ccccc1 | 4%
COCC(=O)N1CCCN(C(=O)CSc2ccncc2)CC1 | -1%
O=c1[nH]c(C2CCCN(CC3CCCC3)C2)nc2ccc(F)cc12 (centres undefined) | 2.2µM*
O=C([C@H]1CCC[C@H](O)C1)N1CCN(Cc2ccc(C(F)(F)F)cc2)CC1 | -11%
COc1ccc(Cl)cc1C(=O)NC1CCN(c2cc(-c3ccc(F)cc3)[nH]n2)C1 (centres undefined) | -12%
Fc1ccccc1-c1cc2c(cn1)CN(Cc1ccncc1)CCN2 | i
COc1ccc(-c2cc3c(cn2)CN(Cc2ccccc2)CCN3)cc1OC | 11µM*
CCN1CCN(C(=O)CN2CC3CC(C2)[C@H]2CCCC(=O)N2C3)CC1 (some centres undefined) | 1%
COCCCN1CCc2c(n(Cc3ccccc3)n(-c3ccccc3)c2=O)C1 | 11µM*
Cc1ccc(C(=O)N2CCc3cn(C)c4cccc(c34)C2)cc1 | -23%
COc1ccccc1CNC(=O)C1CCN(Cc2nc(-c3ccc(OC)c(OC)c3)oc2C)CC1 | -7%
O=C(NCCCc1ccccc1)C1(CCO)CCN(c2ncccn2)C1 (centres undefined) | i
COc1ccc(-c2cn3nc(N4CCC(C(=O)Nc5cc(Cl)ccc5OC)CC4)sc3n2)cc1 | i
COc1ccc(N2CCN(C(=O)c3cn(C4CCCCC4)c(=O)c4c3c3ccccc3n4C)CC2)cc1 | 5µM*
CCn1cc(C(=O)NC(C)C(=O)Nc2ccc(C)cc2F)c(C)n1 (centres undefined) | -2%
COc1ccc(CN2CCOc3nc(-c4cccc(C#N)c4)ncc3C2=O)cc1 | i
Cc1ccc(CCNC(=O)c2ccc3c(c2)N(Cc2ccc(F)cc2)CCS3)cc1 | 10%
CCn1ncc(C(=O)N2C[C@@H](CO)[C@H](c3ccncc3)C2)c1C | -9%
O=C(CCC1CCCN(S(=O)(=O)c2ccccc2)C1)NC1CCS(=O)(=O)C1 (centres undefined) | 2%
CCn1cc(-c2ccc(OC)cc2)cc1C(=O)NCCN1CCN(C)CC1 | i
CCN(CC)c1cc(CCC(=O)N2CCN(c3cccc(OC)c3)CC2)ccn1 | i
CC1=C(C(N)=O)C(c2ccccc2F)n2nc(-c3ccc(Cl)cc3)nc2N1 (centres undefined) | -13%
CN(CC1CCOC1)C(=O)c1cccc(Cl)c1 (centres undefined) | i[5.79 µM]
Cc1nn(-c2ccc(F)cc2)c(C)c1CN1CCCn2nc(CO)cc2C1 | 4%
Cc1ccsc1C(=O)N1CCc2n[nH]c(=O)n2CC1 | 9%
SMILES | Pf Dd2 inh
CCC(=O)N1CCc2cc(CNS(=O)(=O)c3cccs3)ccc21 | -9%
O=C(C[C@@H]1CCNC[C@@H]1Cc1cc(CN2CCOCC2)on1)N1CCC(Cc2ccccc2)CC1 | -11%
CCn1ccc2sc(C)c(C(=O)N3CCOCC3)c2c1=O | -9%
COc1ccccc1CC(=O)N1CCCc2ncc(C(=O)N(C)c3ccccc3)cc21 | -4%[44.1 µM]
O=C(c1cccs1)N1CCCCCC1c1nc(C2CC2)no1 (centres undefined) | i
Cc1cc(C)n(CCC(=O)NC2CCCN(c3cc(-c4ccc(Cl)cc4)[nH]n3)C2)n1 (centres undefined) | i
O=[N+]([O-])c1cccc(-c2noc([C@@H]3Cc4nc[nH]c4CN3CC3CCCCC3)n2)c1 | 14µM*
CNC(=O)[C@H]1C[C@H](Oc2ccccc2)CN1S(=O)(=O)c1ccc(OC)cc1 | 37%
CC(C)C[C@H](NC(=O)Cn1nc2c(cc1=O)CCCCC2)C(=O)O | -8%
CN(Cc1ccc(F)cc1)C(=O)c1ccccc1 | -12%[44.1 µM]
CCC(O)c1cc2n(n1)CCN(C(=O)c1cnn(-c3ccccn3)c1C)C2 (centres undefined) | -6%
CCn1ncc(N2CCC(NC(=O)CCC3CCCC3)CC2)cc1=O | -8%
CCn1c(CO)nnc1C1CC(NC(=O)Cc2c(C)n[nH]c2C)C1 (centres undefined) | -2%
